Assays:
Assay in all cases: DAPPL (digital affinity profiling via proximity ligation, sequencing); 10 mM Tris-HCl pH 7.5, 50 mM NaCl, 1 mM DTT, 4% glycerol, room temperature, 30 min; GST-TFs on glutathione beads, 16-mer random dsDNA library, 0.1% formaldehyde crosslink after washing; high values mean tight binding
ETV5 = ETV5 (Homo sapiens, UniProt P41161 1-510); conditions: protein: recombinant; tags: N-terminal GST; dsDNA, one strand shown
Outline: (§1)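 Human transcription factors were made in yeast as GST fusions, captured on glutathione beads and barcoded with DNA. With a tag-only sample included, the pool was incubated with 200 nmole of a random double-stranded 16-mer DNA library in Tris/NaCl/DTT/glycerol buffer at room temperature for 30 min, then crosslinked with 0.1% formaldehyde after washing, ligated by proximity, amplified and sequenced. For binding signal, each hexamer's read frequency for a factor is divided by its frequency for the tag-only sample.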

HSF1 = HSF1 (Homo sapiens, UniProt Q00613 1-529); conditions: protein: recombinant; tags: N-terminal GST; chain copies: 3; dsDNA, one strand shown
Sequence of HSF1 (Q00613 whole entry): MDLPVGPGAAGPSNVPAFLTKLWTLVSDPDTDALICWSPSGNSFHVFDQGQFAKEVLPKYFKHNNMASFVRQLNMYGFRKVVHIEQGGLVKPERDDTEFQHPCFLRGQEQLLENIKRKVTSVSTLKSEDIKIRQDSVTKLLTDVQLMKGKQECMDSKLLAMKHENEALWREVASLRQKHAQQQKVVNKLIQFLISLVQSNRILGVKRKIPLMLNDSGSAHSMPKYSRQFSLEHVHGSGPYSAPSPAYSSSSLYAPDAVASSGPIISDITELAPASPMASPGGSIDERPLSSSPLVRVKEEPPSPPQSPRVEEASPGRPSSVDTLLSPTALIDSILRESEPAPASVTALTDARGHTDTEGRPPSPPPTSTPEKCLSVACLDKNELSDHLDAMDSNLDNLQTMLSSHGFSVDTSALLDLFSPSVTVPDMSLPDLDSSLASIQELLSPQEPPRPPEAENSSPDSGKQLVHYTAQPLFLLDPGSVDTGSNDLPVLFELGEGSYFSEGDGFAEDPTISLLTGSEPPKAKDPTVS
Outline: as §1

ETS2 = target: T1, ETS2 (Homo sapiens, UniProt P15036 1-469); conditions: protein: recombinant; tags: N-terminal GST; dsDNA, one strand shown
T1 sequence: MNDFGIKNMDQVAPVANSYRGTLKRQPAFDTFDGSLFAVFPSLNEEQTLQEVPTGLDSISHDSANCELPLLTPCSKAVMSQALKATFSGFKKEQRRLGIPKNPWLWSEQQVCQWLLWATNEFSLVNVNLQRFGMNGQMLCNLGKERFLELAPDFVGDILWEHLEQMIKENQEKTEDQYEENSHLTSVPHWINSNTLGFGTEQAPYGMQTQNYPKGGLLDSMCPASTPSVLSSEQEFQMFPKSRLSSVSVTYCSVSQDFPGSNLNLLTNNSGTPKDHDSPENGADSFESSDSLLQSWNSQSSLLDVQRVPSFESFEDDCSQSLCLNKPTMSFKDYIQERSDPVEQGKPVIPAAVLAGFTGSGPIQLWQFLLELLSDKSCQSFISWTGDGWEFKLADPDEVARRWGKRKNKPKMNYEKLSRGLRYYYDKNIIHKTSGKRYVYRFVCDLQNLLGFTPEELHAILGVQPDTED
Outline: as §1

ELF5 = target: T2, ELF5 (Homo sapiens, UniProt Q9UKW6-2 1-255); conditions: protein: recombinant; tags: N-terminal GST; dsDNA, one strand shown
T2 sequence: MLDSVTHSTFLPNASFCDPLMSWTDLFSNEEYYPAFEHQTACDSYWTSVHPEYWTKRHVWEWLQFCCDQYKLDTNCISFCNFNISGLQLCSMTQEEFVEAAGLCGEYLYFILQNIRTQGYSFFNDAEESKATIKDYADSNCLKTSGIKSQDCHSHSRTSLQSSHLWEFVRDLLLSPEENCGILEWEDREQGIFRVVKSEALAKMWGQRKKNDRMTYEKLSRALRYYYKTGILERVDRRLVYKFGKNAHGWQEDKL
Outline: as §1

FEV = target: T3, FEV (Homo sapiens, UniProt Q99581 1-238); conditions: protein: recombinant; tags: N-terminal GST; dsDNA, one strand shown
T3 sequence: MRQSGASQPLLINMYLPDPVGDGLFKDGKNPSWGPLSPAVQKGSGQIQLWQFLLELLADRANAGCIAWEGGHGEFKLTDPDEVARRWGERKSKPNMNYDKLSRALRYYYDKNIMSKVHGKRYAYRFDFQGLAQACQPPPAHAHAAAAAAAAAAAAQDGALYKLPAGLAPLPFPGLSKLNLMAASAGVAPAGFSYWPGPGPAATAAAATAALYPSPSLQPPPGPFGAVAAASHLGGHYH
Outline: as §1

SPDEF = target: T4, SPDEF (Homo sapiens, UniProt O95238 1-335); conditions: protein: recombinant; tags: N-terminal GST; dsDNA, one strand shown
T4 sequence: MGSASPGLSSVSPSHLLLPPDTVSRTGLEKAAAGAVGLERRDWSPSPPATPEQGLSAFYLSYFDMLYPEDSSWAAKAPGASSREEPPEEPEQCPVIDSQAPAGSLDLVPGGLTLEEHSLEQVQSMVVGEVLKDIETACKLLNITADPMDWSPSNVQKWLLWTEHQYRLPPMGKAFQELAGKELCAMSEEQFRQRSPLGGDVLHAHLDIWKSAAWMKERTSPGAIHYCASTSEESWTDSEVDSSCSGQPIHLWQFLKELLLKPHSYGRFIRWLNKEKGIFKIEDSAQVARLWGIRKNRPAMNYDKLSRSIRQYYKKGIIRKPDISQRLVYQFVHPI
Outline: as §1

CRX = CRX (Homo sapiens, UniProt O43186 1-299); conditions: protein: recombinant; tags: N-terminal GST; dsDNA, one strand shown
Sequence of CRX (O43186 whole entry): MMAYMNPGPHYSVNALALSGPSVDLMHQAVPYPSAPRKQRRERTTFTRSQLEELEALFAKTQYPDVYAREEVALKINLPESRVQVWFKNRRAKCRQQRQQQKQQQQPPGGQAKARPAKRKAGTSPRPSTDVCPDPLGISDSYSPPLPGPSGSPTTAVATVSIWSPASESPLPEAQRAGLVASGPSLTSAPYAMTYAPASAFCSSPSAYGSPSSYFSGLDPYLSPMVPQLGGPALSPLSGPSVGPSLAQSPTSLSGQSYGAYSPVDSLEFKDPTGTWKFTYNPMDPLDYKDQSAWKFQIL
Outline: as §1

Sequence of ETV5 (P41161 whole entry, the tested form may be a part): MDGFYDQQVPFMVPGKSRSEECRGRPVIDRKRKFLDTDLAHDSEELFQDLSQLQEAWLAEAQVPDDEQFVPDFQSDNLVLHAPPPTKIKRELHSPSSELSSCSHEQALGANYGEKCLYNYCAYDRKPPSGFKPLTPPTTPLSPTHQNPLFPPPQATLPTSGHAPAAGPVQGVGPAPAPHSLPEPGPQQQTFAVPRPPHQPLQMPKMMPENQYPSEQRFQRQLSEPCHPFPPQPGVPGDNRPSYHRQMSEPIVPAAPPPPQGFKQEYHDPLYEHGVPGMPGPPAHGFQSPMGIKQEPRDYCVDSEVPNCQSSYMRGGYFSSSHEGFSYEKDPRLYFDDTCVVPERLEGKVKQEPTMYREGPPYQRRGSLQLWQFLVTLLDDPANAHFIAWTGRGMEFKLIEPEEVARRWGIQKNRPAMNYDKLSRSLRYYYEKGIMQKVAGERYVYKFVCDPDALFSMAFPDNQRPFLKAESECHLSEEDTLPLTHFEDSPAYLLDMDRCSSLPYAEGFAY

Sequence	binding signal (ETV5)	binding signal (HSF1)	binding signal (ETS2)	binding signal (ELF5)	binding signal (FEV)	binding signal (SPDEF)	binding signal (CRX)
AGTAAA	1.05 fold enrichment (6-mer frequency, TF over GST control)	1.09 fold enrichment (6-mer frequency, TF over GST control)	1.02 fold enrichment (6-mer frequency, TF over GST control)	1.06 fold enrichment (6-mer frequency, TF over GST control)	–	–	–
GCGAAA	1.01 fold enrichment (6-mer frequency, TF over GST control)	1.26 fold enrichment (6-mer frequency, TF over GST control)	–	–	–	–	–
GTACGA	1.02 fold enrichment (6-mer frequency, TF over GST control)	–	–	1.03 fold enrichment (6-mer frequency, TF over GST control)	1.01 fold enrichment (6-mer frequency, TF over GST control)	1.02 fold enrichment (6-mer frequency, TF over GST control)	–
AGCTCG	1.04 fold enrichment (6-mer frequency, TF over GST control)	1.02 fold enrichment (6-mer frequency, TF over GST control)	1.01 fold enrichment (6-mer frequency, TF over GST control)	–	1.03 fold enrichment (6-mer frequency, TF over GST control)	–	–
CGCGCG	1.01 fold enrichment (6-mer frequency, TF over GST control)	–	–	–	–	–	–
CAATGT	1.02 fold enrichment (6-mer frequency, TF over GST control)	–	–	–	1 fold enrichment (6-mer frequency, TF over GST control)	1.07 fold enrichment (6-mer frequency, TF over GST control)	–
GTGCAT	1.13 fold enrichment (6-mer frequency, TF over GST control)	–	1.1 fold enrichment (6-mer frequency, TF over GST control)	1.02 fold enrichment (6-mer frequency, TF over GST control)	1.06 fold enrichment (6-mer frequency, TF over GST control)	1.17 fold enrichment (6-mer frequency, TF over GST control)	–
ACTCAG	1.03 fold enrichment (6-mer frequency, TF over GST control)	–	–	–	1.02 fold enrichment (6-mer frequency, TF over GST control)	–	–
GAAGCC	1.07 fold enrichment (6-mer frequency, TF over GST control)	–	1.01 fold enrichment (6-mer frequency, TF over GST control)	1.07 fold enrichment (6-mer frequency, TF over GST control)	1.05 fold enrichment (6-mer frequency, TF over GST control)	1.01 fold enrichment (6-mer frequency, TF over GST control)	–
ACGCTC	1.01 fold enrichment (6-mer frequency, TF over GST control)	–	–	–	–	–	–
GTTACC	1.06 fold enrichment (6-mer frequency, TF over GST control)	–	1.09 fold enrichment (6-mer frequency, TF over GST control)	1.11 fold enrichment (6-mer frequency, TF over GST control)	1.07 fold enrichment (6-mer frequency, TF over GST control)	1.03 fold enrichment (6-mer frequency, TF over GST control)	–
CATAAG	1 fold enrichment (6-mer frequency, TF over GST control)	1.13 fold enrichment (6-mer frequency, TF over GST control)	–	–	–	–	1.42 fold enrichment (6-mer frequency, TF over GST control)
CGGCTG	1.01 fold enrichment (6-mer frequency, TF over GST control)	–	1.07 fold enrichment (6-mer frequency, TF over GST control)	–	–	–	–
CGCCCA	1.01 fold enrichment (6-mer frequency, TF over GST control)	–	1.04 fold enrichment (6-mer frequency, TF over GST control)	–	1.02 fold enrichment (6-mer frequency, TF over GST control)	–	–
ACACGG	1.04 fold enrichment (6-mer frequency, TF over GST control)	–	1.08 fold enrichment (6-mer frequency, TF over GST control)	1.15 fold enrichment (6-mer frequency, TF over GST control)	–	1.17 fold enrichment (6-mer frequency, TF over GST control)	–
GGGAAA	1.05 fold enrichment (6-mer frequency, TF over GST control)	1.15 fold enrichment (6-mer frequency, TF over GST control)	–	1.42 fold enrichment (6-mer frequency, TF over GST control)	–	1.01 fold enrichment (6-mer frequency, TF over GST control)	–
CGCGCC	1.11 fold enrichment (6-mer frequency, TF over GST control)	–	–	1.03 fold enrichment (6-mer frequency, TF over GST control)	1.08 fold enrichment (6-mer frequency, TF over GST control)	1.03 fold enrichment (6-mer frequency, TF over GST control)	–
GTCTAT	1.07 fold enrichment (6-mer frequency, TF over GST control)	–	1.01 fold enrichment (6-mer frequency, TF over GST control)	1.08 fold enrichment (6-mer frequency, TF over GST control)	–	1.08 fold enrichment (6-mer frequency, TF over GST control)	–
TGTTGT	1.08 fold enrichment (6-mer frequency, TF over GST control)	–	1.05 fold enrichment (6-mer frequency, TF over GST control)	1.05 fold enrichment (6-mer frequency, TF over GST control)	1.11 fold enrichment (6-mer frequency, TF over GST control)	1.21 fold enrichment (6-mer frequency, TF over GST control)	–
AGTCCC	1.04 fold enrichment (6-mer frequency, TF over GST control)	–	–	1.06 fold enrichment (6-mer frequency, TF over GST control)	1.09 fold enrichment (6-mer frequency, TF over GST control)	1.03 fold enrichment (6-mer frequency, TF over GST control)	–

Sequence	binding signal (ETV5)	binding signal (HSF1)	binding signal (ETS2)	binding signal (ELF5)	binding signal (FEV)	binding signal (SPDEF)	binding signal (CRX)
AGCCAC	1.01 fold enrichment (6-mer frequency, TF over GST control)	–	1.05 fold enrichment (6-mer frequency, TF over GST control)	–	1.04 fold enrichment (6-mer frequency, TF over GST control)	1.05 fold enrichment (6-mer frequency, TF over GST control)	–
TCGAAC	1.01 fold enrichment (6-mer frequency, TF over GST control)	2 fold enrichment (6-mer frequency, TF over GST control)	1.03 fold enrichment (6-mer frequency, TF over GST control)	1.04 fold enrichment (6-mer frequency, TF over GST control)	–	–	1.07 fold enrichment (6-mer frequency, TF over GST control)
AGCACA	1.07 fold enrichment (6-mer frequency, TF over GST control)	–	1.02 fold enrichment (6-mer frequency, TF over GST control)	1.05 fold enrichment (6-mer frequency, TF over GST control)	1.12 fold enrichment (6-mer frequency, TF over GST control)	1.07 fold enrichment (6-mer frequency, TF over GST control)	–
GCTAGA	1.02 fold enrichment (6-mer frequency, TF over GST control)	1.96 fold enrichment (6-mer frequency, TF over GST control)	–	–	–	–	1.15 fold enrichment (6-mer frequency, TF over GST control)
GCCCCG	1.02 fold enrichment (6-mer frequency, TF over GST control)	–	1.02 fold enrichment (6-mer frequency, TF over GST control)	–	1.12 fold enrichment (6-mer frequency, TF over GST control)	1.01 fold enrichment (6-mer frequency, TF over GST control)	–
GCAATC	1.06 fold enrichment (6-mer frequency, TF over GST control)	1.01 fold enrichment (6-mer frequency, TF over GST control)	1.04 fold enrichment (6-mer frequency, TF over GST control)	–	1.05 fold enrichment (6-mer frequency, TF over GST control)	–	1 fold enrichment (6-mer frequency, TF over GST control)
TGGGTG	1.02 fold enrichment (6-mer frequency, TF over GST control)	–	1.07 fold enrichment (6-mer frequency, TF over GST control)	1.04 fold enrichment (6-mer frequency, TF over GST control)	–	1.01 fold enrichment (6-mer frequency, TF over GST control)	–
AGTGCA	1.14 fold enrichment (6-mer frequency, TF over GST control)	–	1.08 fold enrichment (6-mer frequency, TF over GST control)	1.1 fold enrichment (6-mer frequency, TF over GST control)	1.15 fold enrichment (6-mer frequency, TF over GST control)	1.07 fold enrichment (6-mer frequency, TF over GST control)	–
TGGAAG	1.03 fold enrichment (6-mer frequency, TF over GST control)	1.56 fold enrichment (6-mer frequency, TF over GST control)	1.01 fold enrichment (6-mer frequency, TF over GST control)	1.07 fold enrichment (6-mer frequency, TF over GST control)	–	–	–
GCAGCT	1.08 fold enrichment (6-mer frequency, TF over GST control)	–	1.08 fold enrichment (6-mer frequency, TF over GST control)	–	1.09 fold enrichment (6-mer frequency, TF over GST control)	1.06 fold enrichment (6-mer frequency, TF over GST control)	1 fold enrichment (6-mer frequency, TF over GST control)
TGGAAC	1.05 fold enrichment (6-mer frequency, TF over GST control)	1.86 fold enrichment (6-mer frequency, TF over GST control)	–	–	1.02 fold enrichment (6-mer frequency, TF over GST control)	–	–
GTACTG	1.08 fold enrichment (6-mer frequency, TF over GST control)	–	–	–	–	1.03 fold enrichment (6-mer frequency, TF over GST control)	–
TTGGAT	–	1.21 fold enrichment (6-mer frequency, TF over GST control)	–	–	1 fold enrichment (6-mer frequency, TF over GST control)	1.13 fold enrichment (6-mer frequency, TF over GST control)	1.39 fold enrichment (6-mer frequency, TF over GST control)
TAAGTC	–	1.21 fold enrichment (6-mer frequency, TF over GST control)	–	–	–	1.01 fold enrichment (6-mer frequency, TF over GST control)	1.79 fold enrichment (6-mer frequency, TF over GST control)
GGTAAC	–	–	1.02 fold enrichment (6-mer frequency, TF over GST control)	1.02 fold enrichment (6-mer frequency, TF over GST control)	1.05 fold enrichment (6-mer frequency, TF over GST control)	–	–
CGTTGC	–	–	1.2 fold enrichment (6-mer frequency, TF over GST control)	1.03 fold enrichment (6-mer frequency, TF over GST control)	1.11 fold enrichment (6-mer frequency, TF over GST control)	1.18 fold enrichment (6-mer frequency, TF over GST control)	–
TCGCGT	–	1.04 fold enrichment (6-mer frequency, TF over GST control)	–	–	–	–	–
CATTGC	–	–	1.17 fold enrichment (6-mer frequency, TF over GST control)	–	1.04 fold enrichment (6-mer frequency, TF over GST control)	–	–
GTTTGC	–	–	1.08 fold enrichment (6-mer frequency, TF over GST control)	1.07 fold enrichment (6-mer frequency, TF over GST control)	–	–	–

From paper PMC7862700, “An all-to-all approach to the identification of sequence-specific readers for epigenetic DNA modifications on cytosine”
